Data reported in PubChem BioAssay (NCATS).
Results filed as inconclusive are left out. Active and inactive are the calls of the source. Unless noted, calls come from the whole dose curve; as a rule, active = well fitted inhibition curve with a large enough effect; inconclusive = small, poorly fitted or top-dose-only effect; inactive = flat fitted curve, though single readings scatter.

Tests used:
[1] = qHTS drug screen for cell cycle checkpoint inhibitors in PARPi-resistant BRCA-mutant ovarian cancer cell lines. (AID 1963452; calls by dose curve); details: PEO1/OlaR viability, CellTiter-Glo luminescence, 96 h, stronger effect = lower value
Method in brief: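 PEO1, PEO4 and PEO1/OlaR ovarian cancer cells, 600 per well, exposed 96 h at 37C to a dilution series. Viability read by CellTiter-Glo luminescence, normalized to DMSO and empty wells; activity summarized as Z-AUC.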

[2] = qHTS profiling for inhibitors of Plasmodium falciparum proliferation (AID 504749); note: potency is the fitted concentration of half-maximal effect;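 for activity, negative = inhibition: 0% = DMSO vehicle and full inhibition = artemisinin control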; for all read-outs here: nearly all actives have a fitted effect of over 60% in size; details: P. falciparum in erythrocytes, SYBR Green DNA, 72 h; for activity, negative = inhibition: at 28.7 µM (top of the series)
Method in brief: (§1)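 P. falciparum-infected erythrocytes (0.3% parasitemia, 2.5% hematocrit) incubated with compound 72 h at 37 C, 5% CO2. Parasite DNA detected by SYBR Green after lysis, overnight at room temperature; normalised to 0.29 uM artemisinin and DMSO.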

3D7 = assay: as above; details: P. falciparum in erythrocytes, SYBR Green DNA, 72 h; series mostly up to 28.7 µM
Method in brief: as §1

7G8 = assay: as above; details: P. falciparum in erythrocytes, SYBR Green DNA, 72 h; series mostly up to 28.7 µM
Method in brief: as §1

AA1029 = assay: as above; details: P. falciparum in erythrocytes, SYBR Green DNA, 72 h; series mostly up to 28.7 µM
Method in brief: as §1

AS120 = assay: as above; details: P. falciparum in erythrocytes, SYBR Green DNA, 72 h; series mostly up to 28.7 µM
Method in brief: as §1

ATS189 = assay: as above; details: P. falciparum in erythrocytes, SYBR Green DNA, 72 h; series mostly up to 28.7 µM
Method in brief: as §1

[3] = qHTS for identification of novel therapeutic agents for treatment of microphthalmiaassociated transcription factor (MiT) renal cell carcinoma (RCC) (AID 1963991); details: CellTiter-Glo, 48 h, stronger effect = lower value;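 note: curves scaled with 100% = DMSO viability and 0% = empty wells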
Method in brief: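 UOK109/UOK124/UOK145 (TFE3 fusions, three partners); 500 cells/well; MIPE v4.0, 1912 cpds, 11 conc.; 48 h, 37 C; CellTiter-Glo, 15 min RT; lum. Norm.: DMSO 100%, empty 0%.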

[4] = measured here: PEO1 parental Z-AUC
[5] = TFE3-RCC UOK109 viability, measured here: UOK109 Z-AUC
[6] = TFE3-RCC viability, measured here: UOK124 Z-AUC
[7] = TFE3-RCC viability, measured here: UOK145 Z-AUC

Row | SMILES | Z-AUC [1] | Z-AUC [1, 4] | Z-AUC ([1]; measured here: PEO4 Z-AUC) | Potency ([2]; parasite line A) | Potency ([2]; parasite line B) | Potency (3D7) | Potency (7G8) | Potency (AA1029) | Potency (AS120) | Potency (ATS189) | activity, negative = inhibition ([2]; parasite line A) | activity, negative = inhibition ([2]; parasite line B) | z-score [3, 5] | z-score [3, 6] | z-score [3, 7]
1 | Clc1ccc(C(Cn2ccnc2)OCc2ccsc2Cl)c(Cl)c1 (stereo unspecified) | -0.189 (inactive) | -0.0624 | 0.0924 | 2820 nM (active) | 2820 nM (active) | 2510 nM (active) | 447 nM (active) | 7940 nM (active) | 1120 nM (active) | 6310 nM (active) | – | – | – | – | –
2 | CN(C)C(=O)COC(=O)Cc1ccc(OC(=O)c2ccc(N=C(N)N)cc2)cc1 | -0.267 (inactive) | -0.623 | -0.684 | – | – | inactive | inactive | inactive | inactive | inactive | -4.03% (inactive) | 4.45% (inactive) | – | – | –
3 | CC1(C)CCC(C)(C)c2cc(NC(=O)c3ccc(C(=O)O)cc3)ccc21 | 0.358 (inactive) | 0.445 | -0.341 | – | – | inactive | – | inactive | inactive | inactive | -1.01% (inactive) | -5.09% (inactive) | – | – | –
4 | COC1=C(OC)C(=O)C(CCCCCCCCCCO)=C(C)C1=O | -0.864 (inactive) | -1.14 | -0.303 | – | – | – | – | inactive | inactive | inactive | -28.8% (inactive) | -11.7% (inactive) | – | – | –
5 | CN1CCC(=C2c3ccccc3CCc3sccc32)CC1 | -0.614 (inactive) | -1.2 | -0.893 | – | – | inactive | 11200 nM (active) | 6310 nM (active) | – | – | -27.4% (inactive) | -20.6% (inactive) | – | – | –
6 | CCc1nc(N)nc(N)c1-c1ccc(Cl)cc1 | -0.192 (inactive) | -0.422 | -0.843 | 50.1 nM (active) | 3160 nM (active) | 79.4 nM (active) | 10000 nM (active) | inactive | – | inactive | – | – | – | – | –
7 | C=C(c1ccc(C(=O)O)cc1)c1cc2c(cc1C)C(C)(C)CCC2(C)C | 1.36 (inactive) | 0.659 | 0.161 | – | – | – | 8910 nM (active) | inactive | inactive | inactive | -4.04% (inactive) | 4.75% (inactive) | 0.216 | -0.242 | -0.306
8 | COc1cc2c(cc1OC)C1CC(=O)C(CC(C)C)CN1CC2 (stereo unspecified) | – | – | – | – | – | inactive | inactive | inactive | inactive | inactive | 3.41% (inactive) | 0.311% (inactive) | 0.853 | 0.433 | 0.758
